# Test results: PubChem BioAssay (Tox21)
# “And” between values parts separate entries of the source, which are not always exact repeats. Identical values can stand only once. Inconclusive results are not listed. Entries that show only a call come without a potency. Some compounds were tested as several samples or in several runs, with calls that do not always agree. The source made the active and inactive calls. Unless noted, calls come from the whole dose curve; as a rule, active = well fitted curve in the direction sought with a large enough effect in the repeat runs; inconclusive = weak or mixed curves; inactive = no such curve, though single readings can be large; an effect the other way counts as inactive or inconclusive. Starred links: 1 amine or outer side, 2 acyl side, 3 side chain; linkers in the order of their positions; H or OH if unused. Positions of bridges follow the written chain, without caps; N, C: chain ends. Non-standard residues stand in square brackets, D forms with d. Residues, ends and D or L forms follow the SMILES beside them. *: point of attachment. X5 = NC1=N[C@@H]([C@H](N[*:1])C(=O)[*:2])C[C@H](O)N1; ΔAla(Z-3-ureido) = NC(=O)N/C=C(\N)C(=O)O; β3hOrn = NCCC[C@H](N)CC(=O)*; Dap = NC[C@H](N)C(=O)O
# Experiments:
# [1] = qHTS assay to test for compound auto fluorescence at 535 nm (green) in HEK293 cells (AID 720680)
# [2] = qHTS assay to test for compound auto fluorescence at 460 nm (blue) in HEK293 cell free culture (AID 720681)
# Procedure, shortened: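 Compounds were added to cell-free DMEM with 10% FBS and fluorescence read directly. The blue channel used 405 nm excitation and 460 nm emission, with triamterene as the reference fluorophore.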
# [3] = qHTS assay to test for compound auto fluorescence at 535 nm (green) in HEK293 cell free culture (AID 720682)
# Procedure, shortened: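 Green-label autofluorescence (485 nm excitation, 535 nm emission) measured on compound added to cell-free culture medium (DMEM, 10% FBS). Output is expressed relative to fluorescein.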
# [4] = qHTS assay to test for compound auto fluorescence at 590 nm (red) in HEK293 cell free culture (AID 720683)
# Procedure, shortened: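 Cell-free wells of DMEM with 10% FBS received compound, and intrinsic fluorescence was read at excitation/emission 540/590 nm. Values expressed as equivalence to Rose Bengal sodium.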
# [5] = qHTS assay to test for compound auto fluorescence at 590 nm (red) in HepG2 cell free culture (AID 720684)
# Procedure, shortened: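 Compounds are added to culture medium (MEM, 10% FBS) lacking cells, then fluorescence is read at excitation 540 nm, emission 590 nm, with Rose Bengal sodium as the equivalency standard.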
# [6] = qHTS assay to test for compound auto fluorescence at 460 nm (blue) in HepG2 cell free culture (AID 720685)
# Procedure, shortened: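 Compound (23 nL) or DMSO pinned into cell-free MEM with 10% FBS; blue fluorescence read at 405/460 nm excitation/emission, expressed as auto-fluorescence equivalency to triamterene.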
# [7] = qHTS assay to test for compound auto fluorescence at 535 nm (green) in HepG2 cell free culture (AID 720686)
# [8] = qHTS assay to test for compound auto fluorescence at 460 nm (blue) in HepG2 cells (AID 720687)
# Procedure, shortened: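 HepG2 cells in MEM with 10% FBS, attached overnight at 37 C, were exposed to compound or DMSO for 1 hr at 37 C, 5% CO2. Blue fluorescence was read at 405/460 nm, with triamterene as reference fluorophore.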
# [9] = qHTS assay to identify small molecule antagonists of the glucocorticoid receptor (GR) signaling pathway - cell viability counter screen (AID 720693); note: nearly all actives have a fitted effect of over 55% in size; note: potency is the fitted concentration of half-maximal effect
# [10] = qHTS assay for identifying genotoxic compounds that show differential cytotoxicity against isogenic chicken DT40 cell lines with known DNA damage response pathways - wild type cell line (AID 743012); note: nearly all actives have a fitted effect of over 60% in size; note: potency is the fitted concentration of half-maximal effect
# Procedure, shortened: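 Wild-type DT40 cells (300/well) exposed to compounds for 40 hours at 37 C/5% CO2. Viability read by CellTiter-Glo luminescence after 30 min at room temperature.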
# [11] = qHTS assay for identifying genotoxic compounds that show differential cytotoxicity against isogenic chicken DT40 cell lines with known DNA damage response pathways - Rev3 mutant cell line (AID 743014); note: nearly all actives have a fitted effect of over 55% in size; note: potency is the fitted concentration of half-maximal effect
# [12] = qHTS assay for identifying genotoxic compounds that show differential cytotoxicity against isogenic chicken DT40 cell lines with known DNA damage response pathways - Rad54/Ku70 mutant cell line (AID 743015); note: nearly all actives have a fitted effect of over 60% in size; note: potency is the fitted concentration of half-maximal effect
# [13] = qHTS assay to identify small molecule antagonists of the androgen receptor (AR) signaling pathway - cell viability counter screen (AID 743033; note: nearly all actives have a fitted effect of over 45% in size)
# [14] = qHTS assay to identify small molecule antagonists of the androgen receptor (AR) signaling pathway using the MDA cell line - cell viability counter screen (AID 743041; note: nearly all actives have a fitted effect of over 45% in size; note: potency is the fitted concentration of half-maximal effect)
# Procedure, shortened: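 Same-well cytotoxicity was assessed by CellTiter-Fluor in MDA-kb2 AR-luc cells after 16 h of compound treatment under R1881 agonism.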
# [15] = biological target: Androgen receptor (Homo sapiens) (UniProt P10275); experiment: qHTS assay to identify small molecule agonists of the androgen receptor (AR) signaling pathway (AID 743036; active = well fitted activation curve with a large enough effect in the signal ratio in the repeat runs, with a control signal flat, not every such curve was filed as active; the % refers to the signal ratio)
# Procedure, shortened: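 AR-UAS-bla HEK293 cells, plated 4 h before dosing, were treated with compound for 16 h at 37C. beta-Lactamase reporter read after 2 h with LiveBLAzer B/G FRET substrate at room temperature.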
# [16] = biological target: Androgen receptor (Homo sapiens) (UniProt P10275); experiment: qHTS assay to identify small molecule agonists of the androgen receptor (AR) signaling pathway using the MDA cell line (AID 743040; note: nearly all actives have a fitted effect of over 20% in size)
# Procedure, shortened: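 Human breast carcinoma MDA-kb2 reporter cells (MMTV-luc, AR/GR elements) were treated for 16 h at 37C in 0% CO2 following a 5 h settling period. Signal was quantified by ONE-Glo luminescence.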
# [17] = biological target: Androgen receptor (Homo sapiens) (UniProt P10275); experiment: qHTS assay to identify small molecule antagonists of the androgen receptor (AR) signaling pathway using the MDA cell line (AID 743042; note: nearly all actives have a fitted effect of over 55% in size; note: potency is the fitted concentration of half-maximal effect)
# Procedure, shortened: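 MDA-kb2 breast carcinoma cells carrying MMTV-luciferase (AR/GR responsive) were co-treated with compounds and the agonist R1881 for 16 h at 37C. Inhibition read as ONE-Glo luminescence; CellTiter-Fluor fluorescence measured in parallel for cytotoxicity.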
# [18] = biological target: Androgen receptor (Homo sapiens) (UniProt P10275); experiment: qHTS assay to identify small molecule antagonists of the androgen receptor (AR) signaling pathway (AID 743035; active = well fitted inhibition curve with a large enough effect in the signal ratio in the repeat runs, not every such curve was filed as active; the % refers to the signal ratio)
# Procedure, shortened: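 HEK293 cells stably carrying UAS-beta-lactamase reporter, 2,000/well, given compounds plus R1881 agonist and incubated 16 h at 37C. LiveBLAzer B/G FRET substrate then added for 2 h at room temperature before fluorescence reading.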
# Sequence of Androgen receptor (Homo sapiens) (P10275 whole entry, looked up): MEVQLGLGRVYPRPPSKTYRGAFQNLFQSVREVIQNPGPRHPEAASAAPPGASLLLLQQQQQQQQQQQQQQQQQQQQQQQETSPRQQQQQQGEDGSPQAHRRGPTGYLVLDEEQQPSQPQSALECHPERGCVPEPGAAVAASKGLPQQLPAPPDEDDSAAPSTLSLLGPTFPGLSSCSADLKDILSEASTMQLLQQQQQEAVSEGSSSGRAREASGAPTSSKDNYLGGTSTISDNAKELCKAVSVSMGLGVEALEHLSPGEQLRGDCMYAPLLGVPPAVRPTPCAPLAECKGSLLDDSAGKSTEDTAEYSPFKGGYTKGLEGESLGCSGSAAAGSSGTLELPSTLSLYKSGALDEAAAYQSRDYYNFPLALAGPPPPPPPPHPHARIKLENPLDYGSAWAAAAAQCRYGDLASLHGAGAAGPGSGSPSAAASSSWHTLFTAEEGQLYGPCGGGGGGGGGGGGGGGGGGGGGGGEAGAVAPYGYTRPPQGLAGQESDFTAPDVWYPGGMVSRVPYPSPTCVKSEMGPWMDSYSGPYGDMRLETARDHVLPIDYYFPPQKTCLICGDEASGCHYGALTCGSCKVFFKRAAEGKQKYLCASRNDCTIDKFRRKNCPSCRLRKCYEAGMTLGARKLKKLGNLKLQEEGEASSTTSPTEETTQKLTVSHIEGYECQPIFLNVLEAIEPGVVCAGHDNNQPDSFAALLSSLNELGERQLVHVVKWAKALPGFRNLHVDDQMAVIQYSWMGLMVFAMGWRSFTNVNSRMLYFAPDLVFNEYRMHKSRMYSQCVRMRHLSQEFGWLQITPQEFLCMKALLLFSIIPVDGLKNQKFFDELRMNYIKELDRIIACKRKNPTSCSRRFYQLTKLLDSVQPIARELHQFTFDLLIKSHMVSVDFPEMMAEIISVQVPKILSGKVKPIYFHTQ
Compound,Potency [1],Potency [2],Potency [3],Potency [4],Potency [5],outcome [6],Potency [7],outcome [8],Potency [9],Potency [10],Potency [11],Potency [12],Potency [13],Potency [14],Potency [15],Potency [16],Potency [17],Potency [18]
C=CCOc1ccc(CC(=O)O)cc1Cl,inactive,inactive,inactive,inactive,inactive,inactive,inactive,inactive,inactive,inactive,inactive,inactive,inactive,inactive,,,,
CC1=C(C(=O)OCCN(Cc2ccccc2)c2ccccc2)C(c2cccc([N+](=O)[O-])c2)C(P2(=O)OCC(C)(C)CO2)=C(C)N1 (stereo not drawn),inactive,inactive,inactive,inactive,inactive,inactive,inactive,inactive,inactive,29.8 µM (active),,26.6 µM (active),inactive,inactive,,,,
CN1[C@@H]2CCC[C@H]1CC(NC(=O)c1nn(C)c3ccccc13)C2 (stereo partly drawn),inactive,inactive,inactive,inactive,inactive,inactive,inactive,inactive,inactive,inactive,,inactive,inactive,inactive,,,,
CC1(C)S[C@@H]2[C@H](NC(=O)C(N)c3ccccc3)C(=O)N2[C@H]1C(=O)OC1OC(=O)c2ccccc21 (stereo partly drawn),inactive,inactive,inactive,inactive,inactive,inactive,inactive,inactive,inactive,inactive,inactive,inactive,,inactive,,,,
CCSc1ccc2c(c1)N(CCCN1CCN(C)CC1)c1ccccc1S2,inactive,inactive,inactive,inactive,inactive,inactive,inactive,inactive,inactive,11.4 µM (active),14.3 µM (active),11.4 µM (active),,inactive,,,,
NC(=S)N=Nc1ccc(NN=C(N)N)cc1,inactive,inactive,inactive,inactive,inactive,inactive,inactive,inactive,inactive,2.66 µM (active),5.96 µM (active),5.31 µM (active),,26.6 µM (active),inactive,inactive,29.8 µM (active),
CC(C)(C)C(=O)OCOC(=O)[C@@H]1N2C(=O)[C@@H](N=CN3CCCCCC3)[C@H]2SC1(C)C,inactive,inactive,inactive,inactive,inactive,inactive,inactive,inactive,inactive,inactive,inactive,inactive,,inactive,,,,
COC(=O)CCC[N+](C)(C)C,inactive,inactive,inactive,inactive,inactive,inactive,inactive,inactive,inactive,inactive,,inactive,inactive,inactive,,,,
CS(=O)(=O)Nc1cc2occ(NC=O)c(=O)c2cc1Oc1ccccc1,inactive,inactive,inactive,inactive,inactive,inactive,inactive,inactive,inactive,inactive,inactive,inactive,,inactive,,inactive,inactive,
C=C1CC[C@@H]2[C@](C)(CO)[C@H](O)CC[C@@]2(C)[C@@H]1C/C=C1/C(=O)OC[C@H]1O,inactive,inactive,inactive,inactive,inactive,inactive,inactive,inactive,inactive,5.96 µM (active),8.41 µM (active),5.96 µM (active),,inactive,inactive,inactive,,
CN(CCO)CC(O)Cn1cnc2c1c(=O)n(C)c(=O)n2C (stereo not drawn) (tested in a mixture with another compound),inactive,inactive,inactive,inactive,inactive,inactive,inactive,inactive,inactive,inactive,,inactive,inactive,inactive,,,,
O=C(NNCNNC(=O)c1ccncc1)c1ccncc1,inactive,inactive,inactive,inactive,inactive,inactive,inactive,inactive,inactive,inactive,,inactive,inactive,inactive,,,,
CCCCC/C=C\C/C=C\C/C=C\CCCCC(=O)O,inactive,inactive,inactive,inactive,inactive,inactive,inactive,inactive,inactive,inactive,,inactive,inactive,inactive,,,,
COc1cc([C@@H]2c3cc4c(cc3C(O[C@@H]3O[C@@H]5CO[C@@H](C)O[C@H]5[C@H](O)[C@H]3O)C3COC(=O)[C@@H]32)OCO4)cc(OC)c1OP(=O)(O)O (stereo partly drawn),inactive,inactive,inactive,inactive,inactive,inactive,inactive,inactive,inactive,531 nM (active) and 750 nM (active),,53.1 nM (active) and 75 nM (active),inactive,inactive,,,,
O=[N+]([O-])c1ccc(Oc2ccc(N=C=S)cc2)cc1,inactive,inactive,inactive,inactive,inactive,inactive,inactive,inactive,inactive,13.3 µM (active),23.7 µM (active),18.8 µM (active),,26.6 µM (active),,,,
CC[C@H]1OC(=O)[C@H](C)[C@@H](O[C@H]2C[C@@](C)(OC)[C@@H](O)[C@H](C)O2)[C@H](C)[C@@H](O[C@@H]2O[C@H](C)C[C@H](N(C)C)[C@H]2O)[C@](C)(O)C[C@@H](C)[C@@H]2N[C@@H](COCCOC)O[C@@H]([C@H]2C)[C@]1(C)O,inactive,inactive,inactive,inactive,inactive,inactive,inactive,inactive,inactive,inactive,,inactive,inactive,,,,,
O=C(CCCN1CCC(C(=O)c2ccc(F)cc2)CC1)c1ccc(F)cc1,inactive,inactive,inactive,inactive,inactive,inactive,inactive,inactive,inactive,8.41 µM (active),,7.5 µM (active),inactive,inactive,,,,
NCCC[C@H](N)CC(=O)N[C@H]1CNC(=O)[C@H]([C@H]2C[C@H](O)NC(N)=N2)NC(=O)/C(=C/NC(N)=O)NC(=O)[C@H](CO)NC(=O)[C@H](CO)NC1=O (β3hOrn-[Dap]SS[ΔAla(Z-3-ureido)][X5]; lactam 1-C),inactive,inactive,inactive,inactive,inactive,inactive,inactive,inactive,inactive,inactive,inactive,inactive,,inactive,,,,
NC[C@@H]1O[C@H](O[C@H]2[C@@H](O)[C@H](O[C@@H]3[C@@H](O)[C@H](N)C[C@H](N)[C@H]3O[C@H]3O[C@H](CN)[C@@H](O)[C@H](O)[C@H]3N)O[C@@H]2CO)[C@H](N)[C@@H](O)[C@@H]1O,inactive,inactive,inactive,inactive,inactive,inactive,inactive,inactive,inactive,inactive,,inactive,inactive,inactive,,,,
C=C1CC[C@H](O)CC1=C/C=C1\CCC[C@]2(C)[C@@H]([C@H](C)CC[C@@H](O)C(C)(C)O)CC[C@@H]12,inactive,inactive,inactive,inactive,inactive,inactive,inactive,inactive,21.3 µM (active),7.5 µM (active),,13.3 µM (active),inactive,inactive,inactive,inactive,inactive,
CCCc1nc(C(C)(C)O)c(C(=O)OCc2oc(=O)oc2C)n1Cc1ccc(-c2ccccc2-c2nn[nH]n2)cc1,inactive,inactive,inactive,inactive,inactive,inactive,inactive,inactive,inactive,inactive,inactive,,inactive,inactive,,,,
COCC1=C(C(=O)OC(C)OC(=O)OC(C)C)N2C(=O)[C@@H](NC(=O)/C(=N\OC)c3csc(N)n3)[C@H]2SC1 (stereo partly drawn),inactive,inactive,inactive,inactive,inactive,inactive,inactive,inactive,inactive,1.68 µM (active) and inactive,2.37 µM (active) and inactive,1.06 µM (active) and inactive,,inactive,,,,
CCCCCCCCCCCCCCCCCC(=O)OCC(C)O (stereo not drawn),inactive,inactive,inactive,inactive,inactive,inactive,inactive,inactive,inactive,inactive,,inactive,inactive,26.6 µM (active),,,,
c1cnc2cc3c(cc2n1)[C@@H]1CNC[C@H]3C1,inactive,inactive,inactive,inactive,inactive,inactive,inactive,inactive,inactive,inactive,inactive,inactive,,inactive,,,,
OC[C@H]1OC([S-])[C@H](O)[C@@H](O)[C@@H]1O.[Au+] (stereo partly drawn),inactive,inactive,inactive,inactive,inactive,inactive,inactive,inactive,inactive,10.6 µM (active),inactive,,inactive,inactive,,,,
CC1CC(OC(=O)C(O)c2ccccc2)CC(C)(C)C1 (stereo not drawn),inactive,inactive,inactive,inactive,inactive,inactive,inactive,inactive,inactive,11.9 µM (active),,21.1 µM (active),inactive,inactive,,,,
COc1cc(-c2ccc(-[n+]3nc(-c4ccccc4)nn3-c3ccc([N+](=O)[O-])cc3)c(OC)c2)ccc1-[n+]1nc(-c2ccccc2)nn1-c1ccc([N+](=O)[O-])cc1,inactive,inactive,inactive,inactive,inactive,inactive,inactive,inactive,19 µM (active),5.96 µM (active),7.5 µM (active),5.31 µM (active),,,,inactive,29.8 µM (active),
CCc1ccc(S(=O)(=O)O)cc1,inactive,inactive,inactive,inactive,inactive,inactive,inactive,inactive,inactive,inactive,,inactive,inactive,inactive,inactive,inactive,inactive,inactive
CC(C(=O)O)c1ccc(C2CCCCC2)c2ccccc12 (stereo not drawn),inactive,inactive,inactive,inactive,inactive,inactive,inactive,inactive,inactive,inactive,inactive,inactive,inactive,inactive,,,,
